Measured values taken from PubChem BioAssay (NCI).
About 83,000 compounds went through this panel and 20% of them were active in at least one assay; those are over-represented in the sample as a whole.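 A percent growth of 40 corresponds to 60% growth inhibition; 0 means no net growth; -100 means all cells died. Active threshold: below 10.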 Calls of active or inactive are those of the source.

How the values were obtained:
Assay in all cases: NCI-60 one-dose screen, 48 h (100 = growth as untreated, 0 = no growth, -100 = all killed)
DU-145 prostate = conditions: 10 µM
K-562 leukemia = conditions: 10 µM
MALME-3M melanoma = conditions: 10 µM
MDA-MB-231 breast = conditions: 10 µM
RXF 393 renal = conditions: 10 µM
SF-268 CNS = conditions: 10 µM
SF-295 CNS = conditions: 10 µM
SF-539 CNS = conditions: 10 µM
M14 melanoma = conditions: 10 µM
HCT-15 colon = conditions: 10 µM
HT29 colon = conditions: 10 µM
SNB-75 CNS = conditions: 10 µM
SNB-19 CNS = conditions: 10 µM
PC-3 prostate = conditions: 10 µM
SK-MEL-5 melanoma = conditions: 10 µM
UACC-62 melanoma = conditions: 10 µM unless noted
LOX IMVI melanoma = conditions: 10 µM
SK-MEL-28 melanoma = conditions: 10 µM
UACC-257 melanoma = conditions: 10 µM
U251 CNS = conditions: 10 µM

Measured: growth

Nc1ccc(N)c([N+](=O)[O-])c1
inactive: DU-145 prostate 104% | K-562 leukemia 98.7% | MALME-3M melanoma 97.9% | MDA-MB-231 breast 80.9% | RXF 393 renal 107% | SF-268 CNS 99.9% | SF-295 CNS 108% | SF-539 CNS 94.9% | M14 melanoma 112% | HCT-15 colon 109% | HT29 colon 121% | SNB-75 CNS 102% | SNB-19 CNS 99.5% | PC-3 prostate 102% | SK-MEL-5 melanoma 95.2% | UACC-62 melanoma 98.5% | LOX IMVI melanoma 100% | SK-MEL-28 melanoma 115%

O=C(O)CCC(NC(=O)OCc1ccccc1)C(=O)O (centres undefined)
inactive: DU-145 prostate 98.7% | K-562 leukemia 96.6% | MALME-3M melanoma 96.9% | MDA-MB-231 breast 97% | RXF 393 renal 109% | SF-268 CNS 100% | SF-295 CNS 102% | SF-539 CNS 111% | M14 melanoma 103% | HCT-15 colon 110% | HT29 colon 105% | SNB-75 CNS 99.5% | SNB-19 CNS 98.1% | PC-3 prostate 97% | SK-MEL-5 melanoma 101% | UACC-62 melanoma 90.5% | LOX IMVI melanoma 98.9% | SK-MEL-28 melanoma 109%

CCCCCCCCCCC1CO1 (centres undefined)
inactive: DU-145 prostate 108% | K-562 leukemia 102% | MALME-3M melanoma 103% | MDA-MB-231 breast 111% | RXF 393 renal 103% | SF-268 CNS 106% | SF-539 CNS 105% | UACC-257 melanoma 96.4% | M14 melanoma 108% | HCT-15 colon 104% | HT29 colon 108% | SNB-75 CNS 94% | SNB-19 CNS 103% | U251 CNS 97.8% | PC-3 prostate 102% | SK-MEL-5 melanoma 100% | UACC-62 melanoma 112% | LOX IMVI melanoma 102% | SK-MEL-28 melanoma 98.4%

CCCCC1C(=O)N(c2ccccc2)N(c2ccccc2)C1=O
inactive: DU-145 prostate 113% | K-562 leukemia 99.1% | MALME-3M melanoma 97.1% | MDA-MB-231 breast 103% | RXF 393 renal 116% | SF-268 CNS 107% | SF-295 CNS 110% | UACC-257 melanoma 105% | M14 melanoma 98.9% | HCT-15 colon 102% | HT29 colon 104% | SNB-75 CNS 117% | SNB-19 CNS 102% | U251 CNS 105% | PC-3 prostate 98.9% | SK-MEL-5 melanoma 102% | LOX IMVI melanoma 99.4% | SK-MEL-28 melanoma 111%

Nc1ccccc1SC(CC(=O)c1ccccc1)c1c(Cl)cccc1Cl (centres undefined)
inactive: DU-145 prostate 23.9% | K-562 leukemia 12.4% | MALME-3M melanoma 77.1% | MDA-MB-231 breast 86.6% | RXF 393 renal 86.8% | SF-268 CNS 56% | SF-295 CNS 94.2% | SF-539 CNS 101% | M14 melanoma 93% | HCT-15 colon 44.5% | HT29 colon 42.5% | SNB-75 CNS 70.6% | U251 CNS 27% | UACC-62 melanoma 73.9% | LOX IMVI melanoma 22.7% | SK-MEL-28 melanoma 90.8%

OC1OC(COC(c2ccccc2)(c2ccccc2)c2ccccc2)C(O)C(O)C1O (centres undefined)
inactive: DU-145 prostate 107% | K-562 leukemia 95.4% | MALME-3M melanoma 90.6% | MDA-MB-231 breast 91.9% | RXF 393 renal 95.8% | SF-268 CNS 97.7% | SF-295 CNS 96.8% | SF-539 CNS 102% | M14 melanoma 105% | HCT-15 colon 98.6% | HT29 colon 110% | SNB-75 CNS 72% | U251 CNS 91% | SK-MEL-5 melanoma 100% | UACC-62 melanoma 85.5% | LOX IMVI melanoma 93.6% | SK-MEL-28 melanoma 91.4%

CCOC(=O)C/C(C)=N\O
inactive: DU-145 prostate 107% | K-562 leukemia 94.4% | MALME-3M melanoma 98.9% | MDA-MB-231 breast 105% | RXF 393 renal 113% | SF-268 CNS 103% | SF-295 CNS 91.6% | SF-539 CNS 107% | M14 melanoma 101% | HCT-15 colon 103% | HT29 colon 98.9% | SNB-75 CNS 118% | SNB-19 CNS 99.2% | PC-3 prostate 96.8% | SK-MEL-5 melanoma 100% | UACC-62 melanoma 107% | LOX IMVI melanoma 100% | SK-MEL-28 melanoma 121%

O=[N+]([O-])c1ccccc1S(=O)c1ccccc1[N+](=O)[O-]
inactive: DU-145 prostate 106% | K-562 leukemia 47.9% | MALME-3M melanoma 90.4% | MDA-MB-231 breast 74% | RXF 393 renal 111% | SF-268 CNS 88.1% | SF-295 CNS 79% | SF-539 CNS 113% | M14 melanoma 95.9% | HCT-15 colon 98.2% | HT29 colon 107% | SNB-75 CNS 83.1% | SNB-19 CNS 106% | PC-3 prostate 81.1% | SK-MEL-5 melanoma 95.7% | UACC-62 melanoma 83.3% | LOX IMVI melanoma 70% | SK-MEL-28 melanoma 100%

Nc1ccc(N=Nc2ccc(O)cc2)c(N)n1
inactive: DU-145 prostate 79.3% | K-562 leukemia 39.2% | MALME-3M melanoma 72% | MDA-MB-231 breast 73.7% | RXF 393 renal 91.6% | SF-268 CNS 73.1% | SF-539 CNS 66.5% | UACC-257 melanoma 97.9% | M14 melanoma 70.9% | HCT-15 colon 64.5% | HT29 colon 103% | SNB-75 CNS 82.5% | SNB-19 CNS 98.1% | U251 CNS 76.6% | PC-3 prostate 60.7% | SK-MEL-5 melanoma 73.3% | UACC-62 melanoma 41% | LOX IMVI melanoma 79.4% | SK-MEL-28 melanoma 89.2%

COc1cccc(COC(=O)Nc2ccccc2)c1OC
inactive: DU-145 prostate 104% | K-562 leukemia 102% | MALME-3M melanoma 105% | MDA-MB-231 breast 104% | RXF 393 renal 95.8% | SF-268 CNS 114% | SF-295 CNS 88.5% | SF-539 CNS 107% | M14 melanoma 105% | HCT-15 colon 85.4% | HT29 colon 105% | SNB-75 CNS 84.1% | SNB-19 CNS 101% | PC-3 prostate 83.9% | SK-MEL-5 melanoma 98.2% | UACC-62 melanoma 94.4% | SK-MEL-28 melanoma 102%

N#CC(=Nc1cccc(F)c1)C1=C(O)c2ccccc2C1=O
inactive: DU-145 prostate 105% | K-562 leukemia 84.4% | MALME-3M melanoma 87.1% | MDA-MB-231 breast 84.5% | RXF 393 renal 88.9% | SF-268 CNS 96.5% | SF-295 CNS 82% | SF-539 CNS 95.6% | M14 melanoma 98.2% | HCT-15 colon 76% | HT29 colon 105% | SNB-75 CNS 54.3% | SNB-19 CNS 90.4% | PC-3 prostate 83% | SK-MEL-5 melanoma 90.7% | UACC-62 melanoma 82.8% | LOX IMVI melanoma 91.1%

O=C(Nc1ccccc1C(=O)NCC1CC1)c1cccs1
inactive: DU-145 prostate 118% | K-562 leukemia 103% | MALME-3M melanoma 131% | MDA-MB-231 breast 97.1% | RXF 393 renal 98.9% | SF-268 CNS 113% | SF-295 CNS 86.5% | SF-539 CNS 101% | M14 melanoma 103% | HCT-15 colon 93.8% | HT29 colon 105% | SNB-75 CNS 70.3% | SNB-19 CNS 100% | PC-3 prostate 94.6% | SK-MEL-5 melanoma 98.7% | UACC-62 melanoma 98.4% | LOX IMVI melanoma 102% | SK-MEL-28 melanoma 110%

O=C1OC(c2ccc(F)cc2)CC1CN1CCOCC1 (centres undefined)
inactive: DU-145 prostate 106% | K-562 leukemia 113% | MALME-3M melanoma 95.6% | MDA-MB-231 breast 105% | RXF 393 renal 111% | SF-268 CNS 104% | SF-295 CNS 89.9% | SF-539 CNS 96.9% | M14 melanoma 104% | HCT-15 colon 110% | HT29 colon 90.3% | SNB-75 CNS 89.1% | SNB-19 CNS 98.1% | PC-3 prostate 88.9% | SK-MEL-5 melanoma 104% | UACC-62 melanoma 110% | LOX IMVI melanoma 89.2% | SK-MEL-28 melanoma 109%

O=C(Cc1ccc(OCc2ccccc2)cc1)NCc1ccc2c(c1)OCO2
inactive: DU-145 prostate 84.6% | K-562 leukemia 27.6% | MALME-3M melanoma 46.6% | MDA-MB-231 breast 82.8% | RXF 393 renal 105% | SF-268 CNS 68.9% | SF-539 CNS 93.7% | M14 melanoma 61.9% | HCT-15 colon 48.9% | HT29 colon 27.4% | SNB-75 CNS 91.8% | SNB-19 CNS 85.7% | PC-3 prostate 64.6% | SK-MEL-5 melanoma 95.8% | UACC-62 melanoma 61.8% | LOX IMVI melanoma 50% | SK-MEL-28 melanoma 74.7%
active: SF-295 CNS -16.6%

O=C(NCc1ccco1)Nc1c(Cl)cc(Cl)cc1Cl
inactive: DU-145 prostate 113% | K-562 leukemia 106% | MALME-3M melanoma 97.3% | MDA-MB-231 breast 101% | RXF 393 renal 107% | SF-268 CNS 104% | SF-295 CNS 93.5% | SF-539 CNS 94.7% | M14 melanoma 99.3% | HCT-15 colon 100% | HT29 colon 94.3% | SNB-75 CNS 89.1% | SNB-19 CNS 103% | PC-3 prostate 91.6% | SK-MEL-5 melanoma 100% | UACC-62 melanoma 101% | LOX IMVI melanoma 99.3% | SK-MEL-28 melanoma 103%

N#CCCc1ccc(O)cc1
inactive: DU-145 prostate 117% | K-562 leukemia 100% | MALME-3M melanoma 108% | MDA-MB-231 breast 116% | RXF 393 renal 106% | SF-268 CNS 110% | SF-295 CNS 97.8% | SF-539 CNS 99.4% | M14 melanoma 108% | HCT-15 colon 95.1% | HT29 colon 108% | SNB-75 CNS 88.3% | SNB-19 CNS 110% | PC-3 prostate 102% | SK-MEL-5 melanoma 105% | UACC-62 melanoma 102% | LOX IMVI melanoma 107% | SK-MEL-28 melanoma 105%

Cc1cc(/C=C/c2ccc3cc(N(C)C)ccc3[n+]2C)c(C)n1-c1ccccc1
active: DU-145 prostate -39.2% | K-562 leukemia 0.995% | MALME-3M melanoma -56.9% | MDA-MB-231 breast -18.9% | RXF 393 renal -96.2% | SF-268 CNS -1.17% | SF-295 CNS -33.6% | UACC-257 melanoma -39.5% | M14 melanoma -71.3% | HCT-15 colon -29.5% | HT29 colon 4.1% | SNB-75 CNS -1.13% | SNB-19 CNS 9.5% | PC-3 prostate -7.89% | SK-MEL-5 melanoma -96.8% | LOX IMVI melanoma -38% | SK-MEL-28 melanoma -63.9%

CC[N+](C)(CC)CCO
inactive: DU-145 prostate 112% | K-562 leukemia 99.6% | MALME-3M melanoma 103% | MDA-MB-231 breast 98.6% | RXF 393 renal 88.5% | SF-268 CNS 112% | SF-295 CNS 99.5% | SF-539 CNS 108% | M14 melanoma 104% | HCT-15 colon 97.8% | HT29 colon 103% | SNB-75 CNS 108% | SNB-19 CNS 97.7% | SK-MEL-5 melanoma 101% | UACC-62 melanoma 102% | LOX IMVI melanoma 101% | SK-MEL-28 melanoma 110%
